Assay results as given in PubChem BioAssay (NCATS).
Inconclusive results are not listed. Unless noted, calls come from the whole dose curve; as a rule, active = well fitted curve in either direction with a large enough effect (not every such curve was filed as active); inconclusive = small, poorly fitted or top-dose-only effect, or another doubt; inactive = flat fitted curve, though single readings scatter.

Key:
[1] = AP1 Signaling Pathway (AID 357); conditions: ME-180 AP-1-bla reporter, EGF-induced, beta-lactamase ratio, 5 h; at 17.2 µM (top of the series) unless noted;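 note: ME-180 reporter cells stimulated with EGF at its EC50 level; % is set by controls: 0 for no effect and ±100 for the full control effect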
Summary of the method: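 Cells are seeded overnight, exposed to compound titrations and an EC50 level of EGF for 5 hours at 37 °C, then loaded with CCF4 dye for 2.5 hours. Beta-lactamase activity under the AP-1 element is read as a blue/green ratio.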

[2] = NFAT Signaling Pathway (AID 444); conditions: Jurkat NFAT-bla M1, carbachol, beta-lactamase ratio, 5 h; at 17.2 µM (top of the series) unless noted;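 note: carbachol stimulus at about its EC50 of 1 µM final; % is set by controls: 0 for no effect and ±100 for the full control effect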
Summary of the method: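 Jurkat cells with NFAT-driven β-lactamase reporter and co-expressed M1 receptor, stimulated with carbachol (final 1 uM, ~EC50), compound titration, 5 h at 37 °C. CCF4 loaded 1 h at RT; 460/530 nm ratio gave %activity and AC50.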

[3] = Stat Signaling Pathway (AID 446); conditions: ME-180 (cervical carcinoma) SIE beta-lactamase reporter, IL-6 stimulated, 5 h; at 17.2 µM (top of the series) unless noted;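 note: ME-180 cervical cancer cells given 40 pM IL-6 alongside compound; SIE-controlled beta-lactamase reporter measured as 460/530 nm FRET emission ratio; % is set by controls: 0 for no effect and ±100 for the full control effect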
Summary of the method: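 IL-6/STAT signaling read in ME-180 cells via an SIE beta-lactamase reporter. Stimulus was 40 pM IL-6 (its AC50) for 5 hrs, so both activation and inhibition register.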

[4] = target: Glucocorticoid receptor (Homo sapiens) (UniProt P04150); assay: GR-GFP Redistribution (AID 450;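 active = compounds whose dose series gives a full or clear partial fitted curve of increased nuclear translocation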; note: potency is the fitted concentration of half-maximal effect)
Chain of Glucocorticoid receptor (Homo sapiens) (P04150 whole entry, looked up): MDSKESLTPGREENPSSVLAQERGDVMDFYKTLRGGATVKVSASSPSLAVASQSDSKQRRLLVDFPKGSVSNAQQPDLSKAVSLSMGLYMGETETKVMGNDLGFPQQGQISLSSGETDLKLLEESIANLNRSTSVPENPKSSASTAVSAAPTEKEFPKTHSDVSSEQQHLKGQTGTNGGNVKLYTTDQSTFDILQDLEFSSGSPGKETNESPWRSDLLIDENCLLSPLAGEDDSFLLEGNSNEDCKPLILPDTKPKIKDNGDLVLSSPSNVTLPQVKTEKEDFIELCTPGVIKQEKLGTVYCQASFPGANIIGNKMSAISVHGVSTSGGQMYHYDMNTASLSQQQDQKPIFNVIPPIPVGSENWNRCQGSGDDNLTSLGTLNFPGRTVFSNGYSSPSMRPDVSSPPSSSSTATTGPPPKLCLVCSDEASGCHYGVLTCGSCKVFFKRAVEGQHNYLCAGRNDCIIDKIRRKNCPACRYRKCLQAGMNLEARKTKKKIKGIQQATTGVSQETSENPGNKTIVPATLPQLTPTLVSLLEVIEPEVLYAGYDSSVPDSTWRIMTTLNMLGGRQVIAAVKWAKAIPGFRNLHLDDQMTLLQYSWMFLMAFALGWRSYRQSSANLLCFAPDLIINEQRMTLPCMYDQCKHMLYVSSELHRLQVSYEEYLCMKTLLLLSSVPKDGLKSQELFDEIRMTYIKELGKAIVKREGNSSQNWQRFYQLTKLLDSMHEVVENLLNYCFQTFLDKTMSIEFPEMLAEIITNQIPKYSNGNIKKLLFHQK

CCOC(=O)CSC1=C(C#N)C(c2ccc(C)cc2)C(C(=O)OC)C(=O)N1 (centres undefined)
inactive: activity change, negative = inhibition [1] 8.51% | activity change, negative = inhibition [2] 6.97% | activity, negative = inhibition [3] -7.08% | Potency [4] > 20.6 µM

CSc1nc(NC(C)=O)nc(C)c1Cl
inactive: activity change, negative = inhibition [1] 11.1% | activity change, negative = inhibition [2] -9.42% | activity, negative = inhibition [3] 3.48% | Potency [4] > 20.6 µM

Oc1c(C=NCc2ccncc2)sc2ccccc12
inactive: activity change, negative = inhibition [1] -15.7% | activity change, negative = inhibition [2] -6.22% | activity, negative = inhibition [3] -1.25% | Potency [4] > 20.6 µM

NC(=O)C1CCN(C2OC(=O)c3ccccc32)CC1 (centres undefined)
inactive: activity change, negative = inhibition [1] 2.97% | activity change, negative = inhibition [2] 1.22% | activity, negative = inhibition [3] 10.3% | Potency [4] > 20.6 µM

CC(=O)C1=C(NC(=O)c2ccccc2F)C[C@@H]2[C@H]1C2(C)C
inactive: activity change, negative = inhibition [1] -3.24% | activity change, negative = inhibition [2] -24.2% | activity, negative = inhibition [3] 18.8% | Potency [4] > 20.6 µM

Brc1ccc(-c2cnnc(N3CCCC3)n2)cc1
inactive: activity change, negative = inhibition [1] -13.4% | activity change, negative = inhibition [2] 0.485% | activity, negative = inhibition [3] 6.79% | Potency [4] > 20.6 µM

CCCCc1nc2sc3c(c2c(=O)[nH]1)CCC3
inactive: activity change, negative = inhibition [1] -16.9% | activity change, negative = inhibition [2] -7.93% | activity, negative = inhibition [3] -2.54% | Potency [4] > 20.6 µM

Cc1cc(C)nc(NC2=NCC(=O)N2c2cccc(Cl)c2)n1
inactive: activity change, negative = inhibition [1] 3.62% | activity change, negative = inhibition [2] -0.714% | activity, negative = inhibition [3] 0.214% | Potency [4] > 20.6 µM

N#CC1=C(N)N2C(=C(C#N)C1c1ccccc1)Sc1ccccc12 (centres undefined)
inactive: activity change, negative = inhibition [1] 17.5% | activity change, negative = inhibition [2] -26.8% | activity, negative = inhibition [3] 3.71% | Potency [4] > 20.6 µM

CCCCCSc1nc(C)c(CC(=O)O)c(=O)[nH]1
inactive: activity change, negative = inhibition [1] -1.76% | activity change, negative = inhibition [2] 15.5% | activity, negative = inhibition [3] 12.4% | Potency [4] > 20.6 µM

COc1ccc(C=NCCCN2CCOCC2)cc1
inactive: activity change, negative = inhibition [1] -8.54% | activity change, negative = inhibition [2] -2.1% | activity, negative = inhibition [3] -3.86% | Potency [4] > 20.6 µM

Cn1ncc(N=Cc2ccccc2O)c1C(=O)N1CCOCC1
inactive: activity change, negative = inhibition [1] 2.72% | activity change, negative = inhibition [2] -6.4% | activity, negative = inhibition [3] -4.13% | Potency [4] > 20.6 µM

CCOC(=O)c1ccc(NCC(O)COc2ccccc2)cc1 (centres undefined)
inactive: activity change, negative = inhibition [1] -4.75% | activity change, negative = inhibition [2] -1.02% | activity, negative = inhibition [3] -4.83% | Potency [4] > 20.6 µM

COc1ccc(-n2ccc(=O)c3c2CCCC3=O)cc1
inactive: activity change, negative = inhibition [1] 1.82% | activity change, negative = inhibition [2] 1.88% | activity, negative = inhibition [3] 3.34% | Potency [4] > 20.6 µM

Cc1cc(N2C(=O)C(=O)/C(=C(/O)c3ccccc3)C2c2cccs2)no1 (centres undefined)
inactive: activity change, negative = inhibition [1] -22.3% | activity change, negative = inhibition [2] 19% | activity, negative = inhibition [3] -21% | Potency [4] > 20.6 µM

C[N+]1(CCNC(=O)/C=N/O)CCCCC1
inactive: activity change, negative = inhibition [1] 7.1% | activity change, negative = inhibition [2] -12.9% | activity, negative = inhibition [3] 5.42% | Potency [4] > 20.6 µM

CN1C(=O)c2ccc(N(C)C)cc2C1=O
inactive: activity change, negative = inhibition [1] 1.85% | activity change, negative = inhibition [2] -12.3% | activity, negative = inhibition [3] 1.02% | Potency [4] > 20.6 µM

CCN(CC)CCN1C(=O)C(=O)/C(=C(/O)c2ccc(F)cc2)C1c1cccnc1 (centres undefined)
inactive: activity change, negative = inhibition [1] 12.6% | activity change, negative = inhibition [2] 3.02% | activity, negative = inhibition [3] -0.766% | Potency [4] > 20.6 µM

CCOc1cccc(-c2nnc3sc(-c4ccco4)nn23)c1
inactive: activity change, negative = inhibition [1] -1.16% | activity change, negative = inhibition [2] 18.2% | activity, negative = inhibition [3] -18.8% | Potency [4] > 20.6 µM

Cc1c(NS(=O)(=O)c2cccc3nsnc23)c(=O)n(-c2ccccc2)n1C
inactive: activity change, negative = inhibition [1] 16.3% | activity change, negative = inhibition [2] -7.17% | activity, negative = inhibition [3] 0.737% | Potency [4] > 20.6 µM

Clc1ccc(COc2ccccn2)c(Cl)c1
inactive: activity change, negative = inhibition [1] 10% | activity change, negative = inhibition [2] -8.68% | activity, negative = inhibition [3] 15.3% | Potency [4] > 20.6 µM

O=C(CN1C(=O)c2ccccc2C1=O)NCc1ccncc1
inactive: activity change, negative = inhibition [1] -3.15% | activity change, negative = inhibition [2] -0.713% | activity, negative = inhibition [3] 5.8% | Potency [4] > 20.6 µM

OCCNC1=NCCN1
inactive: activity change, negative = inhibition [1] -9.49% | activity change, negative = inhibition [2] 3.37% | activity, negative = inhibition [3] 1.85% | Potency [4] > 20.6 µM

COC(=O)/C=c1/s/c(=C(/C#N)C(=O)N2CCOCC2)n(-c2ccccc2)c1=O
inactive: activity change, negative = inhibition [1] 8.21% | activity change, negative = inhibition [2] -4.89% | activity, negative = inhibition [3] -9.79% | Potency [4] > 20.6 µM

CN1CCN(Cc2c(O)ccc3c(-c4ccccc4)cc(=O)oc23)CC1
inactive: activity change, negative = inhibition [1] -11.8% | activity change, negative = inhibition [2] -9.28% | activity, negative = inhibition [3] -7.33% | Potency [4] > 20.6 µM

CCOc1ccc(-n2c(SCc3ccc(C#N)cc3)nnc2-c2cccnc2)cc1
inactive: activity change, negative = inhibition [1] -13.8% | activity change, negative = inhibition [2] 6.12% | activity, negative = inhibition [3] -13.6% | Potency [4] > 20.6 µM
